Results taken from PubChem BioAssay (NCATS).
Results filed as inconclusive are left out. Calls of active or inactive are those of the source. The call rests on the fitted dose curve; in most records, active means well fitted curve in the direction sought with a large enough effect; inconclusive means small, poorly fitted or top-dose-only effect, or another doubt; inactive means no such curve, though single readings can be large; an effect the other way counts as inactive or inconclusive.

How the values were obtained:
[1] = target: Rap guanine nucleotide exchange factor 3 (Homo sapiens) (UniProt O95398); assay: Confirmatory qHTS for agonist of cAMP-regulated guanine nucleotide exchange factor 3 (EPAC1) (AID 1645881);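 further: EPAC1 catalysed release of BODIPY-GDP from Rap1B seen as fluorescence loss; 100% = effect of cAMP agonist control; nearly all actives have a fitted effect of over 75% in size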
Rap guanine nucleotide exchange factor 3 (Homo sapiens), sequence (O95398 whole entry, looked up): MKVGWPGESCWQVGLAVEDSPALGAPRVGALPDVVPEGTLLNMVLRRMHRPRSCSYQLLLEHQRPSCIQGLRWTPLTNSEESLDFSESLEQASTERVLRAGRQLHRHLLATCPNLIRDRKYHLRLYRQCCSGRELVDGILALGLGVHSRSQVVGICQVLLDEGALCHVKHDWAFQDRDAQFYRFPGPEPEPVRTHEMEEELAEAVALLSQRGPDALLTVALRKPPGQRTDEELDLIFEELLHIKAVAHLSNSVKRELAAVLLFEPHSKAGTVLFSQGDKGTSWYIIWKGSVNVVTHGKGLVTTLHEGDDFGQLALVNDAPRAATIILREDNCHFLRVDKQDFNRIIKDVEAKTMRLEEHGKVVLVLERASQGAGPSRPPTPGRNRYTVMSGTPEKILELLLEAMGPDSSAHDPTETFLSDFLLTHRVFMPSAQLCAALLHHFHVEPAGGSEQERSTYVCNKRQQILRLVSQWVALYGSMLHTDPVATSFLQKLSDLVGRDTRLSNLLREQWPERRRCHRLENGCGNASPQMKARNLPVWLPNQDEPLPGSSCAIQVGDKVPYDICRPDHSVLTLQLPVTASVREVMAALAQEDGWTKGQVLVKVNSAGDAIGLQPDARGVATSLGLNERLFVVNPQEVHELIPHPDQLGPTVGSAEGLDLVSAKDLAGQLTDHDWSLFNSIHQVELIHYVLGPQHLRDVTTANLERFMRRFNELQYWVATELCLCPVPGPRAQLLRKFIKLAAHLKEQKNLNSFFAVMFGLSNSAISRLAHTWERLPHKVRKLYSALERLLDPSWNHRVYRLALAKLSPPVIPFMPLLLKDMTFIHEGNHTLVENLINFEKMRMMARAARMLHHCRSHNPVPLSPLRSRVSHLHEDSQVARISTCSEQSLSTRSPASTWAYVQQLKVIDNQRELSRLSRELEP

[2] = target: Rap guanine nucleotide exchange factor 4 (Homo sapiens) (UniProt Q8WZA2); assay: Confirmatory qHTS for agonist of cAMP-regulated guanine nucleotide exchange factor 4 (EPAC2) (AID 1645884);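 further: nucleotide exchange releases bodipy-GDP from Rap1 and this lowers its fluorescence; on the % scale 0 is the no-effect control and ±100 the full control effect; nearly all actives have a fitted effect of over 65% in size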
Rap guanine nucleotide exchange factor 4 (Homo sapiens), sequence (Q8WZA2 whole entry, looked up): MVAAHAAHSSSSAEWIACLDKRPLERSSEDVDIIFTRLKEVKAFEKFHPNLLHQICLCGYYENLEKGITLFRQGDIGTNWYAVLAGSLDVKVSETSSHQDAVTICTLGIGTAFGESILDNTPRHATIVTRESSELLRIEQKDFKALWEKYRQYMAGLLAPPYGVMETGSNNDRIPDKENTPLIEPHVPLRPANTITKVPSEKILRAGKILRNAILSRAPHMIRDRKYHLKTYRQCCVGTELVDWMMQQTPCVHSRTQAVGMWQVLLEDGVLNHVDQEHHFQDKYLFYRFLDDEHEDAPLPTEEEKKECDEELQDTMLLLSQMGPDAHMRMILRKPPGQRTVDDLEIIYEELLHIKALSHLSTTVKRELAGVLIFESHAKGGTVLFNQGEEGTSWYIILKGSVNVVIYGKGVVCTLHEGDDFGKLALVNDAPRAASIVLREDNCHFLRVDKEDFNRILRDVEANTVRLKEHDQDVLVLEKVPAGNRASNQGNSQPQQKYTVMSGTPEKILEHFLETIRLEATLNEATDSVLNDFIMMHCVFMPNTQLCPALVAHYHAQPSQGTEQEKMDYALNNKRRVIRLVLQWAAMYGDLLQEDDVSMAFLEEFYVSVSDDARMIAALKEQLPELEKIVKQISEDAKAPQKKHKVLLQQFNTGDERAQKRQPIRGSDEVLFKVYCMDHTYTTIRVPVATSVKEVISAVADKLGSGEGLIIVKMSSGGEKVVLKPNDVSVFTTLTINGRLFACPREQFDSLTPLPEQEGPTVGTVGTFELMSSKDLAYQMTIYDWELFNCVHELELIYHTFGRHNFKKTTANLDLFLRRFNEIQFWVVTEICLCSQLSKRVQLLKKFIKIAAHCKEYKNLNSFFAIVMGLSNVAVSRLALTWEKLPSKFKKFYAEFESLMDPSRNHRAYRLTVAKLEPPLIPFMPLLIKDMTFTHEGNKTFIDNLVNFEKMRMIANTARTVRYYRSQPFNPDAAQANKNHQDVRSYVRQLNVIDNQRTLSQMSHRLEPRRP

[3] = target: Rap guanine nucleotide exchange factor 4 (Homo sapiens) (UniProt Q8WZA2); assay: Confirmatory qHTS for antagonist of cAMP-regulated guanine nucleotide exchange factor 4 (EPAC2) (AID 1645885); further: nearly all actives have a fitted effect of over 25% in size; further: potency means the concentration at half of the fitted maximal effect; on activity change, negative = inhibition: on the % scale 0 is the no-effect control and ±100 the full control effect
[4] = target: Rap guanine nucleotide exchange factor 3 (Homo sapiens) (UniProt O95398); assay: Counterscreen qHTS for antagonist of cAMP-regulated guanine nucleotide exchange factor 3 (EPAC1) (AID 1645888);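 further: fluorescence loss as bound BODIPY-GDP is released from Rap1B; % of control where 0% means no effect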
Method in brief: (§1)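 Rap1B–BODIPY-GDP (250 nM) with 50 uM GDP; compounds pin-transferred to 9.74 nM–152 uM final (activator) or from 7.32 nM upwards (inhibitor). Fluorescence Ex/Em 480/540 nm read at 5 and 30 min, then after adding cAMP or buffer, at room temperature.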

[5] = target: Rap guanine nucleotide exchange factor 3 (Homo sapiens) (UniProt O95398); assay: Counterscreen qHTS for agonist of cAMP-regulated guanine nucleotide exchange factor 3 (EPAC1) (AID 1645889); further: % of control where 0% means no effect; nearly all actives have a fitted effect of over 40% in size
Method in brief: as §1

O=C(COC(=O)c1ccc2c(c1)C(=O)N(Cc1ccncc1)C2=O)Nc1ccccc1[N+](=O)[O-]
inactive: Potency [1] | Potency [2] | Potency [3] | Potency [4] | Potency [5]

Cc1ccc(Cl)cc1NC(=O)Nc1cn(CC(C)C)c(=O)c2ccccc12
inactive: Potency [1] | Potency [2] | outcome [3] inactive [at 12.7 µM] | Potency [4] | Potency [5]

COc1cc(NC2c3ncccc3C(=O)N2Cc2ccco2)cc(OC)c1 (stereo not given)
inactive: Potency [1] | Potency [2] | Potency [3] | Potency [4] | Potency [5]

O=C(O)c1cc(-c2ccc(/C=C3/SC(=S)N(Cc4ccccc4)C3=O)o2)ccc1Cl
inactive: Potency [1] | activation [2] -8.48% [at 17.1 µM, percent relative to cAMP agonist control] | Potency [3] | activity change, negative = inhibition [4] -11.2% [at 30.8 µM] | activation [5] 7.37% [at 30.8 µM]

Cc1cc(C2(c3ccc(O)c(C)c3)C(=O)N(C)c3ccc(Br)cc32)ccc1O
inactive: Potency [1] | activation [2] 5.15% [at 17.1 µM, percent relative to cAMP agonist control] | Potency [3] | activity change, negative = inhibition [4] -4.41% [at 30.8 µM] | activation [5] 17.4% [at 30.8 µM]

CCOc1ccc(/C=C/C(=O)c2c(O)c3ccccc3oc2=O)cc1
inactive: Potency [1] | Potency [2] | Potency [3] | Potency [4] | Potency [5]

Fc1cccc(Cc2c(-c3ccc(Cl)cc3)nc3ccc(Cl)cn23)c1
inactive: Potency [1] | activation [2] 7.12% [at 17.1 µM, percent relative to cAMP agonist control] | Potency [3] | activity change, negative = inhibition [4] -4.02% [at 30.8 µM] | activation [5] 23% [at 30.8 µM]

CC(C)(C)C(=O)N1CCC2CC1c1cc(-c3ccc4c(c3)OCO4)ccc12 (stereo not given)
inactive: Potency [1] | activation [2] 4.8% [at 17.1 µM, percent relative to cAMP agonist control] | Potency [3] | activity change, negative = inhibition [4] -12.7% [at 30.8 µM] | activation [5] 13.1% [at 30.8 µM]

C=CCN1C(=O)/C(=C/c2ccc(OCC(=O)O)cc2)S/C1=N/c1nccs1
inactive: Potency [1] | activation [2] 0% [at 17.1 µM, percent relative to cAMP agonist control] | Potency [3] | activity change, negative = inhibition [4] -1.64% [at 30.8 µM] | activation [5] 14.3% [at 30.8 µM]

CC(NC(=O)COc1ccccc1-c1ccccc1)c1ccccc1 (stereo not given)
inactive: Potency [1] | Potency [2] | Potency [3] | Potency [4] | Potency [5]

C=CCN(CC=C)Cc1cc(=O)oc2cc(C)c(Cl)cc12
inactive: Potency [1] | activation [2] 4.33% [at 17.1 µM, percent relative to cAMP agonist control] | Potency [3] | activity change, negative = inhibition [4] -4.4% [at 30.8 µM] | activation [5] 3.33% [at 30.8 µM]

C=CCN1C(=O)/C(=C/c2ccc(OC(C)=O)c(OCC)c2[N+](=O)[O-])SC1=S
inactive: Potency [1] | activation [2] 0% [at 17.1 µM, percent relative to cAMP agonist control] | Potency [3] | activity change, negative = inhibition [4] 12.5% [at 30.8 µM] | activation [5] 52.7% [at 30.8 µM]

N#Cc1c(-c2ccc(F)cc2)cc(-c2ccccc2)nc1SCC(=O)NCC(=O)O
inactive: Potency [1] | Potency [2] | outcome [3] inactive [at 12.7 µM] | Potency [4] | Potency [5]

CCOC(=O)C(C)n1nc(-c2ccccc2)c2ccccc2c1=O (stereo not given)
inactive: Potency [1] | Potency [2] | Potency [3] | Potency [4] | Potency [5]

CC(C)CC1C(=O)N(Cc2cn(Cc3ccco3)nn2)CCS(=O)(=O)N1Cc1ccc(-c2ccccc2)cc1 (stereo not given)
inactive: Potency [1] | Potency [2] | Potency [4] | Potency [5]
active: Potency [3] 19 µM

CCCCN(Cc1ccccc1)C(=O)c1oc(=O)c2ccccc2c1-c1ccc(C)cc1
inactive: Potency [1] | Potency [2] | Potency [3] | Potency [4] | Potency [5]

CCCCN1C(=O)C(NC(=O)c2ccc(C(C)(C)C)cc2)(C(F)(F)F)C(C(=O)OC)=C1C (stereo not given)
inactive: Potency [1] | Potency [2] | Potency [3] | Potency [4] | Potency [5]

COc1ccc2oc(C(=O)Nc3ccc(N4CCOCC4)cc3)c(C)c2c1
inactive: Potency [1] | activation [2] -0.0841% [at 17.1 µM, percent relative to cAMP agonist control] | Potency [3] | activity change, negative = inhibition [4] 7.62% [at 30.8 µM] | activation [5] 8.1% [at 30.8 µM]

N#Cc1c(SCC(=O)Nc2nncs2)sc2c(O)cc(=O)[nH]c12
inactive: Potency [1] | Potency [2] | Potency [3] | Potency [4] | Potency [5]

O=C(O)CCc1ccc(-c2ccc(Br)cc2)n1-c1ccc(O)cc1
inactive: Potency [1] | Potency [2] | Potency [4] | Potency [5]
active: Potency [3] 42.6 µM

CC(=O)c1c(C)[nH]c(C(=O)OCC(=O)c2ccc3c(c2)NC(=O)CO3)c1C
inactive: Potency [1] | Potency [2] | Potency [3] | Potency [4] | Potency [5]

CN(CC(=O)Nc1ccc(Cl)c(C(F)(F)F)c1)C(=O)Cc1c[nH]c2ccccc12
inactive: Potency [1] | activation [2] 5.51% [at 17.1 µM, percent relative to cAMP agonist control] | Potency [3] | activity change, negative = inhibition [4] -15.4% [at 30.8 µM] | activation [5] 36.2% [at 30.8 µM]

CC(=O)NC(C)(c1ccccc1)c1nc(-c2cccc(C(F)(F)F)c2)cs1 (stereo not given)
inactive: Potency [1] | Potency [2] | Potency [3] | Potency [4] | Potency [5]

CCCc1nc(SC2CCCC2)c2c(=O)n(C)c(=O)n(C)c2n1
inactive: Potency [1] | Potency [2] | Potency [3] | Potency [4] | Potency [5]

COC(=O)c1cc(Sc2c(Cl)cccc2Cl)ccn1
inactive: Potency [1] | Potency [2] | Potency [4] | Potency [5]
active: Potency [3] 30.1 µM

Brc1ccc(/C=N/Nc2nc3ccccc3o2)cc1
inactive: Potency [1] | Potency [2] | Potency [3] | Potency [4] | Potency [5]

CCCc1nc2c(Cl)cc(C(F)(F)F)cn2c1Cc1ccc(OC)cc1C
inactive: Potency [1] | activation [2] 5.33% [at 17.1 µM, percent relative to cAMP agonist control] | Potency [3] | activity change, negative = inhibition [4] -8.15% [at 30.8 µM] | activation [5] 14.3% [at 30.8 µM]

Cc1cc(C)c(C)c(S(=O)(=O)N2CCCCC2C(=O)O)c1C (stereo not given)
inactive: Potency [1] | activation [2] 4.7% [at 17.1 µM, percent relative to cAMP agonist control] | Potency [3] | activity change, negative = inhibition [4] 8.45% [at 30.8 µM] | activation [5] -1.83% [at 30.8 µM]

CCOC(=O)Cc1csc(NC(=O)COc2ccc3ccccc3c2)n1
inactive: Potency [1] | activation [2] 9.25% [at 17.1 µM, percent relative to cAMP agonist control] | Potency [3] | activity change, negative = inhibition [4] 5.57% [at 30.8 µM] | activation [5] 21.1% [at 30.8 µM]

Cc1ccc(S(=O)(=O)NC(=O)c2ccc(-c3ccc(C)c4ccccc34)o2)cc1
inactive: Potency [1] | Potency [2] | Potency [3] | Potency [4] | Potency [5]

O=C(CCN1C(=O)S/C(=C\c2ccc(Cl)cc2)C1=O)Nc1ccc(C(=O)O)cc1
inactive: Potency [1] | Potency [2] | Potency [3] | Potency [4] | Potency [5]

Cc1cccc(C(=O)N=c2c(C#N)cc3c(=O)n4cccc(C)c4nc3n2Cc2ccco2)c1
inactive: Potency [1] | Potency [2] | Potency [3] | Potency [4] | Potency [5]

Cc1cc(N2CCN(c3cccc(C(F)(F)F)c3)CC2)n2nc(-c3ccccc3C)nc2n1
inactive: Potency [1] | Potency [2] | Potency [3] | Potency [4] | Potency [5]

COc1cc(/C=C2/NC(=O)NC2=O)cc(Br)c1OCc1ccc(C(=O)O)cc1
inactive: Potency [1] | activation [2] -3.55% [at 17.1 µM, percent relative to cAMP agonist control] | Potency [3] | activity change, negative = inhibition [4] -4.68% [at 30.8 µM] | activation [5] 11.1% [at 30.8 µM]
